In PubChem BioAssay AID651702 (NMMLSC, 2012) one finds inhibition data, which are given here for 54 molecules.

Out of some 360,000 compounds screened, about 2,400 (0.67%) were called active. Many of the other results were omitted from the sample, so actives are more common in it than they were. Unmarked numbers belong to inactive results.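 How the source made its calls: active means inhibition above about 55% (limit read from the data); inconclusive means no clear call, values can overlap the other calls; inactive means the rest.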

The nature of this assay: LAMP-1 surface exposure blockers, TALL-104 cells – cell-based, flow cytometry, MLPCN library, primary screen (AID 651702). The note with it: TALL-104 LAMP-1 surface exposure, at 10 µM, hits give high values, cells stimulated with thapsigargin and PMA.
For `CC(=O)C[C@H](O)CC(=O)[C@@H]1OC(=O)[C@@H](C)C/C=C\Cc2ccccc21`, the inhibition (as a rule, the drop in the measured response relative to a control, in per cent) was -0.2%.
With `CCOc1ccccc1Nc1nnc(SCC(=O)NCC2CCCO2)s1` (centres undefined) the figure was -20.1%; with `Cc1cccc(C)c1NC(=O)C(Cl)C(=O)c1ccccc1` (centres undefined), 72.7% (active).
With `Cc1ccccc1OS(=O)(=O)c1cccc([N+](=O)[O-])c1` the figure was -1.4%; with `COc1ccc(CCNC(=O)NS(=O)(=O)c2ccc(C)cc2)cc1OC`, -3.4%.
In the case of `COC(=O)[C@@]12CCCN1[C@H](c1ccc(-c3ccc(F)cc3)c(OC)c1)[C@H]1C(=O)N(C)C(=O)[C@H]12`, the inhibition is -14%.
The result for `Nc1cc(N)nc(SCc2ccc(Cl)cc2)n1` reads 0.3%; that for `COCCNc1ncnc2c1ncn2[C@H]1CN(Cc2ccc(OC)cc2)C[C@@H](CO)O1`, 0.2%.
The result for `CN(C)CCNC(=O)c1cccc(-c2cnc3c(NC=O)cc(-c4cccc(C(F)(F)F)c4)cn23)c1` reads 39.3%; that for `CCCCCCCCCCOC(=O)Cn1c(COc2ccc(C)cc2)[n+](C)c2ccccc21`, 79.9% (active).
With `Cc1cc(NC(=O)CS(=O)(=O)c2cn(C)c3ccccc23)no1` the figure was -1.6%; with `Cc1ccc(CN(C)Cc2cc(=O)oc3cc(C)c(Cl)cc23)cc1`, -0.1%.
For the molecule `O=C(NCc1ccc(F)cc1)C(c1ccccc1)N(C(=O)c1csnn1)C1CC1` (centres undefined), the inhibition was -3.2%.
With `CCO/C=C1\C(=O)N(c2ccc(OCC)cc2)C(=O)c2ccccc21` the figure was -2.4%; with `COc1cccc(CN(C)CC(=O)Nc2ccccc2C(=O)Nc2ccccc2)c1`, 8.4%.
For the molecule `Cc1ccccc1NC(=S)N(CCCN1CCOCC1)Cc1cccs1`, the inhibition is 5.8%.
`O=C(O)C1CCN(c2ccc([N+](=O)[O-])cc2[N+](=O)[O-])CC1`: the inhibition is -1.4%.
With `COc1ccc(NC(=O)C2=CC(c3ccc(OC)c(OC)c3)=NS(=O)(=O)N2C)cc1`, the inhibition is -5.8%.
With `Cc1cccc(-c2ncc(CN3CCC(CO)(CCCc4ccccc4)CC3)cn2)c1` the figure was 2.3%; with `C=CCn1c(SCc2csc(C)n2)nc2scc(-c3ccc(C)o3)c2c1=O`, 62.3% (active).
With `O=C(Cc1ccc(-n2c(=O)[nH]c3ccccc3c2=O)cc1)N1CCN(c2cccc(Cl)c2)CC1` the figure was -0.7%.
With `NC(=S)NN=C1CCCC(C(F)(F)F)C1` (centres undefined) the figure was -3%; with `COc1ccc(NC(=O)C(C)SCc2ccccc2)cc1` (centres undefined), -0.5%.
Regarding `CC(=O)c1c(C)[nH]c(C(=O)OCC(=O)Nc2c(C)cccc2C)c1C`, the inhibition was 2.6%.
With `COC(=O)[C@H](Cc1ccccc1)NC(=O)[C@@H]1C[C@H]1[C@@H](NC(=O)OCc1ccccc1)c1ccccc1` the figure was 106% (active); with `Cc1cccc(N(CC(=O)Nc2ccc(-c3nc4ccc(C)cc4s3)cc2)S(C)(=O)=O)c1`, 68% (active); with `Cc1cc(F)ccc1NC(=O)C(C)n1c2ccccc2c2nc(=O)cc(C)n21` (centres undefined), 0.1%.
As to `CC(=O)c1cnc(SCC(=O)O)nc1C`, the inhibition was -1%.
With `CC(CCc1ccc(O)cc1)NCc1ccc(Cl)cc1Cl` (centres undefined) the figure was 3.5%; with `Cc1ccc(NC(=S)N(CCCN2CCCC2)Cc2cccn2Cc2ccc(Cl)cc2)cc1`, 75.2% (active); with `CCOC(=O)Cc1csc(NC(=O)CSc2nnc(-c3cccnc3)n2Cc2ccco2)n1`, 1%.
With `Cc1ccc(-c2nnn(CC(=O)N(Cc3ccco3)C(C(=O)NC(C)(C)C)c3ccncc3)n2)o1` (centres undefined), the inhibition was 3.8%.
The result for `Cc1cccc2sc(N(CCCN(C)C)C(=O)CCS(=O)(=O)c3ccccc3)nc12` reads 90.8% (active); that for `O=C(CSc1ccccc1)Nc1nnc(/C=C/c2ccccc2)s1`, -0.2%.
The result for `COc1cc(C(=O)Nc2cc(C(F)(F)F)ccc2N2CCOCC2)ccc1O` reads -2.1%; that for `COc1cccc(CNc2nc(NCc3ccccc3OC)nc3ccsc23)c1`, 73.8% (active).
`O=C(NCc1ccccc1)C(c1cccnc1)N(C(=O)c1csnn1)c1ccc(F)cc1` (centres undefined): the inhibition was 12.4%.
The result for `CN1CCN(C2Cc3ccc(Cl)cc3Sc3ccc(F)cc32)CC1` (centres undefined) reads 63.7% (active); that for `O=C(CS(=O)(=O)c1cn(Cc2ccc(Cl)cc2)c2ccccc12)N1CCOCC1`, -1.9%.
With `O=C(c1n[nH]c2c1CCC2)N1CCCC(Nc2cccc(F)c2)C1` (centres undefined) the figure was -7.9%.
The result for `O=C(CCn1nnc2ccccc21)OCC(=O)c1ccc([N+](=O)[O-])cc1` reads -4.6%; that for `CCOc1ccc(CN2CCN(Cc3c[nH]c4ccccc34)CC2)cc1`, 35.2%.
Regarding `CC(C)OC(=O)CC(=O)CC(O)c1cccc([N+](=O)[O-])c1` (centres undefined), the inhibition is -10.1%.
For `N#Cc1ccc(C(C(=O)NCc2ccccc2)n2c(=O)c(-c3ccco3)nc3ccccc32)cc1` (centres undefined), the inhibition is 1.3%.
The result for `CN1CCN(C2=NCCO2)CC1` reads -6.4%; that for `Cc1ccc(C(=O)O)cc1-c1ccc(/C=C2\SC(=O)N(CC(=O)Nc3ccc4c(c3)OCO4)C2=O)o1`, -0.4%; that for `CCCCCn1nnnc1-c1nc2cc3ccccc3cc2[nH]c1=O`, 56.3% (active).
With `CCCCn1c(-c2cccc(C)c2)nc2cc3[nH]c(=O)c(C(C)C)nc3cc21` the figure was 7.2%; with `CC(NC(=O)CN(C)S(=O)(=O)c1ccc(F)cc1)C1CC2CCC1C2` (centres undefined), 0.1%.
The result for `CC(C)(C)NC(=O)CN(Cc1cccs1)C(=O)CNS(=O)(=O)c1ccccc1` reads -2.2%; that for `COCc1c(C(=O)N/N=C/C2CC=CCC2)nnn1-c1nonc1N` (centres undefined), 1.4%; that for `COc1ccc(CCNCc2c(-c3ccccc3)n(C)c3ccccc23)cc1`, 90.8% (active).
Consider `Nc1ccn(CC(=O)N2CCN(c3ccccn3)CC2)c(=O)n1`, for which the inhibition is 6.5%.
The result for `CS(=O)(=O)N(CC(O)Cn1c2ccccc2c2ccccc21)c1cccc2ccccc12` (centres undefined) reads 86.5% (active).
